# Source: PubChem BioAssay
# An excerpt weighted towards active compounds, which were near 17% of everything screened.
# ClpP mod: qHTS Assay for Activators of ClpP; ATP-dependent Clp protease proteolytic subunit (Bacillus subtilis (strain 168)), P80244; purified B. subtilis ClpP, FRET peptide cleavage, 20 min; Potency, µM (top dose mostly 57.5 µM), inactives show at the top dose activity change, negative = active; 1.9% of 340,000 active; active = well fitted falling curve with a large enough effect; inconclusive = small, poorly fitted or top-dose-only effect; inactive = no such curve, though single readings can be large or run the other way; also: the source files actives as falling curves though it sought activators and does not explain the sign; nearly all actives have a fitted effect of over 65% in size
#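 Buffer: 100 mM Tris/HCl pH8, 100 mM KCl, 0.05% low protease BSA, 2.5% glycerol, 0.01% Tween-20. ClpP 10 microg/mL final; 20 min RT; delta FRET normalized to ADEP and DMSO controls.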
# DT40 TDP1 no CPT: qHTS for Inhibitors of human tyrosyl-DNA phosphodiesterase 1 (TDP1): qHTS in cells in absence of CPT | DT40 Tdp1-/- hTDP1 cells, no CPT, ATP luminescence, 48 h | Potency, µM (highest dose often 46.2 µM), without a hit: top-dose activity change, negative = growth inhibition, actives largely listed as inhibitors | 15% of 420,000 active; also: % is scaled to controls: 0 for no effect and ±100 for the full control effect; nearly all actives have a fitted effect of over 55% in size
#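 Luminescent ATP content (CellTiter-Glo) served as the growth readout. Knockout chicken DT40 cells expressing human TDP1 were exposed to compounds without camptothecin for a minimum 48 hr at 37 °C.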
# DT40 TDP1 CPT: qHTS for Inhibitors of human tyrosyl-DNA phosphodiesterase 1 (TDP1): qHTS in cells in presence of CPT. chicken DT40 Tdp1-/-;hTDP1 cells + 20 nM CPT, ATP luminescence, 48 h. Potency, µM (top dose mostly 46.2 µM), without a hit: top-dose activity change, negative = growth inhibition, hits mostly inhibitors. 12% of 420,000 active; also: % is scaled to controls: 0 for no effect and ±100 for the full control effect; nearly all actives have a fitted effect of over 55% in size
#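 Chicken DT40 Tdp1-/- cells complemented with human TDP1, 400 cells/well, exposed to compounds plus 20 nM camptothecin for at least 48 h at 37 C; viability read as ATP content by CellTiter-Glo luminescence.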
# TDP1 inh: qHTS Assay for Inhibitors of Tyrosyl-DNA Phosphodiesterase (TDP1); 0.28% of 350,000 active; Potency, µM (highest dose often 130 µM), for the others: at the highest dose activity change, negative = inhibition, usual class: inhibitors; recombinant TDP1, AlphaScreen DNA substrate cleavage; AID 485290, 2010; Tyrosyl-DNA phosphodiesterase 1 (Homo sapiens), Q9NUW8; also: % is scaled to controls: 0 for no effect and ±100 for the full control effect; nearly all actives have a fitted effect of over 40% in size
# Target sequence (Q9NUW8 whole entry, looked up): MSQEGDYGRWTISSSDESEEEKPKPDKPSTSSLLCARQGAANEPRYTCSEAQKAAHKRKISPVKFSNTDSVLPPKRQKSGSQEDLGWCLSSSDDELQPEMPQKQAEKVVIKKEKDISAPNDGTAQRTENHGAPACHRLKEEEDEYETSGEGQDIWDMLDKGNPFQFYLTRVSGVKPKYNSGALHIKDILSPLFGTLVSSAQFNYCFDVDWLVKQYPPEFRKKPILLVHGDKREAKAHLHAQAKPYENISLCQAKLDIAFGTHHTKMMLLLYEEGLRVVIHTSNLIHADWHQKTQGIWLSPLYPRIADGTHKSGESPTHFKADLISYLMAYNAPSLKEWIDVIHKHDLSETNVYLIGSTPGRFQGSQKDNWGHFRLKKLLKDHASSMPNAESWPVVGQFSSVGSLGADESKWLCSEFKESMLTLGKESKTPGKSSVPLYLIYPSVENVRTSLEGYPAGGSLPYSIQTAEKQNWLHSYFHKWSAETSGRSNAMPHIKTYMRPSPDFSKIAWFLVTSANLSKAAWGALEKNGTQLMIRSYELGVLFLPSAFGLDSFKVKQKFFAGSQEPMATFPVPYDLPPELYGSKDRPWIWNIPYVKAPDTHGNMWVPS
#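 Tdp1 1 nM final; 15 min RT w/ cpd; substrate 15 nM, 5 min; beads 10 ug/ml, 10 min; AlphaScreen read. Neg ctrl: no enzyme.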
# * marks the source's active call; other numbers are inactive results; ? = inconclusive; . = no result given; [ ] = another dose, or the depositor's remark. Unless noted, calls follow the shape of the dose curve; as a rule, active = well fitted curve in the direction sought with a large enough effect; inconclusive = small, poorly fitted or top-dose-only effect, or another doubt; inactive = no such curve, though single readings can be large; an effect the other way counts as inactive or inconclusive. Potency is read from the fitted curve at half-maximal effect.
SMILES,ClpP mod,DT40 TDP1 no CPT,DT40 TDP1 CPT,TDP1 inh
Nc1nonc1C(=O)N/N=C\c1cc2c(cc1Cl)OCO2,-2%,22%,0%,-10%
CN(C)c1ccc(/C=C/c2ccnc3ccccc23)c(N)c1,2%,0.63µM*,0.63µM*,.
O=[N+]([O-])c1ccccc1N/N=C/c1cc2ccccc2nc1Cl,2%,?,4.1µM*,-5%
CCOc1ccccc1Nc1nc2ccccc2c2nncn12,?,?,-24%,-6%[12.3 µM]
CC(C)(C)NC(=O)NC12CC3CC(CC(C3)C1)C2,2%,-9%,5%,6%
c1ccc(Nc2c(-c3ccco3)nc3ccccn23)cc1,25µM*,23µM*,?,3%
COc1ccc(NC(=O)CN2CCN(C3c4ccccc4-c4ccccc43)CC2)c(OC)c1,-5%,26µM*,?,5%
COc1ccc(C(=O)CSc2nccn2C)c(OC)c1,-1%,9%,5%,5%
CN(CC(=O)Nc1ccccc1Cl)C(=O)CSC(=S)N1CCCC1,-1%,11%,12%,.
CC(C)(C)NC(=O)C(c1ccco1)N(Cc1ccc2c(c1)OCO2)C(=O)c1snc(C(N)=O)c1N (centres undefined),.,-13%,5%,.
Cn1c(C(c2cc3ccccc3n2C)c2cc3ccccc3n2C)cc2ccccc21,-4%,3.5µM*,5.6µM*,.
CC1=C(C(=O)Nc2ccc(C)cc2C)C(c2ccc(Br)cc2)n2ncc(C(=O)Nc3cccc(C)c3)c2N1 (centres undefined),?,?,-4%,4%
COCCCNC(=O)/C(C#N)=C/c1ccc(F)cc1,.,-1%,9%,5%
COc1ccccc1CNC(=O)CCCn1c(=O)c2ccccc2n(Cc2ccccc2F)c1=O,-5%,7.3µM*,9.2µM*,-1%
Cc1cccc2nc(-c3cccnc3)c(Nc3ccccc3)n12,.,?,-28%,5%
Cc1ccccc1CN1C(=O)c2ccccc2S(=O)(=O)c2ccc(C(=O)OCC3CCCO3)cc21 (centres undefined),-4%,-20%,-7%,0%
CC(C)CC(COCc1ccc(Cl)cc1)N1CCN(C(=O)c2cccc(C(F)(F)F)c2)CCC1=O (centres undefined),1%,21µM*,16µM*,-4%
CCOC(=O)c1c(-c2cccs2)csc1NC(=O)CN1CC(C)OC(C)C1 (centres undefined),?,23µM*,26µM*,-5%
Cc1ccc2cc(CCNC(=O)c3cccc([N+](=O)[O-])c3)c(=O)[nH]c2c1,0%,21µM*,21µM*,8%
Cc1ccc(CNS(=O)(=O)c2ccc3[nH]c4c(c3c2)CCCC4)cc1,-15%,-24%,0%,-1%
COc1ccc2nc(SCC(=O)O)nc(C)c2c1,28µM*,-4%,-2%,-7%
CC(=O)c1cccc(NC(=O)C2(C)Cc3c(-c4cccc(C(N)=O)c4)ccnc3O2)c1 (centres undefined),0%,?,?,.
CCCCNC(=O)C1(C)CCC(=O)N1CCCn1ccnc1 (centres undefined),0%,10%,5%,.
COC(=O)COc1ccc(-c2ccccc2)cc1C=O,.,23µM*,?,-2%
Cc1ccc(C(=O)N(c2ccccc2)C2CC(C)N(C(=O)c3ccco3)c3ccccc32)cc1 (centres undefined),1%,4.6µM*,7.3µM*,10%
SMILES,ClpP mod,DT40 TDP1 no CPT,DT40 TDP1 CPT,TDP1 inh
COc1ccc(OC)c(C2C3=C(COC3=O)Nc3cc4c(cc32)OCO4)c1 (centres undefined),?,0.15µM*,0.16µM*,2%
CC(=O)C1=CCC(c2ccc(Cl)cc2)N(S(=O)(=O)c2ccccc2C)C1 (centres undefined),-3%,23µM*,29µM*,.
NC(c1csc(Nc2ccc(C(=O)c3ccccc3)cc2)n1)C1CCCCC1 (centres undefined),-3%,?,?,.
Cc1nn(Cc2ccccc2)c2c1C(c1cccnc1)C(C#N)=C(N)O2 (centres undefined),-3%,?,?,6%
COc1ccc(-c2nc3sc(CCNC(=O)c4cc(Cl)ccc4OC)c(C)n3n2)cc1,-2%,13µM*,16µM*,-5%
CC(C)CNS(=O)(=O)c1ccc(CCC(=O)NCCc2ccccc2)cc1,.,-6%,19%,5%
O=C(Nc1ccccc1)Nc1ccc(Br)cc1F,-3%,21µM*,15µM*,3%
O=C1c2ccccc2C(=O)C12OC2c1ccc(Cl)cc1Cl (centres undefined),.,9.2µM*,5.2µM*,-3%
CCC(C)Sc1cccc(-c2nc3cc(C)ccn3c2NCc2ccccc2)c1 (centres undefined),?,?,23µM*,-2%
O=C(NCc1ccccc1)c1cccc2c(-c3cccnc3)coc12,-10%,?,?,.
CCNc1nc2c(c(=O)n(C)c(=O)n2C)n1Cc1ccc(F)cc1,2%,1µM*,2.1µM*,12%
Clc1ccccc1N1CCN(c2ncnc3c2c(-c2ccccc2)cn3-c2ccccc2)CC1,?,21µM*,?,3%
O=C(NC1CC1)c1ccc(N2CCCCC2)c([N+](=O)[O-])c1,-2%,?,?,5%
Cc1ccc(-n2c(SCC(=O)O)nc3sc4c(c3c2=O)CCCC4)cc1,?,9%,9%,2%
COCc1cccc(-c2csc(C(C)(O)c3cccc(F)c3)n2)c1 (centres undefined),0%,?,?,.
COc1ccc(N2CCN(CCNC(=O)Nc3ccc(Cl)cc3)CC2)cc1,-6%,?,?,7%
O=C(O)c1ccc(CNC(=O)C23CC4CC(CC(C4)C2)C3)cc1,.,-7%,-2%,9%
CCN(CC(=O)Nc1cc(OC)ccc1OC)Cc1nc2ccccc2c(=O)[nH]1,-2%,11%,1%,1%
Cc1ccc(-c2cn3c(n2)sc2cc(C(=O)NC4CCCCCC4)ccc23)c(C)c1,?,-27%,?,0%
O=C(NC(=S)Nc1ccccc1O)c1cncc(Br)c1,2%,23µM*,?,.
NC(=O)c1ccsc1NC(=O)c1ccc([N+](=O)[O-])o1,-1%,8.2µM*,13µM*,1%
CCOc1ccc(C(C(=O)NCC2CCCO2)N(C(=O)c2snc(C(N)=O)c2N)c2ccccc2F)cc1 (centres undefined),3%,?,21µM*,.
O=C(C[C@@H]1C/C=C\C[C@@H](Cc2ccc(F)cc2)C(=O)OC[C@@H](Cc2ccccc2)NC1=O)N[C@H](CO)Cc1ccccc1,0%,-23%,?,0%
O=C(CSc1nnc(CCCN2C(=O)c3cccc4cccc(c34)C2=O)n1-c1ccccc1)N1CCN(CCO)CC1,14µM*,?,?,0%
CCN(CC)S(=O)(=O)c1ccc(N2CCOCC2)c(NC(=O)Cc2ccccc2F)c1,-1%,15µM*,-27%,-4%
COc1ccccc1-c1csc(C(O)c2cccc(Cl)c2)n1 (centres undefined),2%,?,21µM*,.
CCOC(=O)c1ccc(NC(=O)NNS(=O)(=O)c2cc(OC)ccc2OC)cc1,21%,4%,-1%,5%
